Compound activity (PubChem BioAssay)
This excerpt belongs to a sample that is enriched for hits.
TTR transcr act = TTR transcription activation, primary screen; SH-SY5Y TTR promoter Gaussia luciferase, luminescence; 100% = recombinant luciferase protein wells; activation, % at 16.7 µM; 1.3% of 92,000 active; AID 1117267;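 active = activation above the mean of all tested compounds plus 3 SD, cut at about 9.5% in these data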;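 note: cells exposed to compounds for one day before reading; 0% = median of all test compound wells on the plate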
TTR inh HuH7 = counter-screen for TTR activators: TTR transcription inhibitors in HuH7 cells | shares compounds with TTR transcr act | HuH7 TTR promoter-Gaussia luciferase reporter, luminescence | inhibition, % at 16.7 µM | 4% of 1,100 active;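 active = average inhibition above the solvent-only control wells' mean plus 3 SD, cut at about 15% in these data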;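 note: 0% = cells with DMSO only and 100% = cells with inhibitor control FD; inhibitors lower well luminescence so higher value means more inhibition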
TTR act confirm = human TTR transcription activation, confirmation; shares compounds with TTR transcr act; SHSY5Y TTR promoter Gaussia luciferase, luminescence; 100% = purified Lucia enzyme wells, no cells; 1,100 tested, under 10 active; activation, % at 16.7 µM;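 active = mean activation above a set limit taken from the earlier primary screen, cut at about 11% in these data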;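 note: 0% = DMSO-treated cells and 100% = recombinant Lucia luciferase without cells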
Active calls of the source: *.

SMILES	TTR transcr act	others
O=C(NC(=S)Nc1ccccc1Cl)c1csnn1	13*	TTR inh HuH7=-12;TTR act confirm=0
CC(C)[C@@H]1C(=O)N[C@H](Cc2cn(S(=O)(=O)c3ccccc3)c3ccccc23)C(=O)N1C	-1
COc1ccc(S[C@]2(C(=O)N3CCOCC3)CC(=O)N(c3ccsc3)[C@@H]2c2ccc(OC)cc2)cc1	-1
CCOc1ccc(C(=O)N[C@H](C(=O)Nc2ccccc2OC)C(C)C)cc1	2
CCOC(=O)/C(=C\c1ccc(C)cc1)NC(=O)c1ccccc1	4
Nc1[nH]c(C(=O)c2ccccc2)c(-c2ccc3ccccc3c2)c1C(=O)NCCc1ccc(Cl)cc1	4
CCOC(=O)C1CCN(S(=O)(=O)c2ccc3c(c2)NC(=O)CS3)CC1	11*	TTR inh HuH7=-15;TTR act confirm=0
COc1ccc(Cn2ccc3ccc(-c4ccc5ccn(C(=O)C6CC6)c5c4)cc32)cc1	2
CC(C)(O)C#Cc1ccc(C(=O)NCCc2ccc(S(N)(=O)=O)cc2)cc1	-1
COC(=O)[C@]12C[C@H](CC(=O)N3CCCC3)C(=O)N(Cc3cccc4ccccc34)C1=C[C@H](C(C)(C)C)O[C@@H]2C	-2
CCOC(=O)[C@]12CCCC=C1N(CCCOC)C(=O)[C@@H]2CC(=O)NCc1ccc(C)o1	1
O=C(Nc1ccc(F)cc1)N(Cc1cccs1)Cc1cc2cc3c(cc2[nH]c1=O)OCO3	28*	TTR inh HuH7=-27;TTR act confirm=0
COC(=O)[C@]12C[C@H](CC(=O)NCc3cccs3)C(=O)N(Cc3cccc4ccccc34)C1=C[C@H](C(C)(C)C)O[C@@H]2C	0
O=C(Nc1ccc2oc(-c3ccncc3)nc2c1)c1ccc(F)cc1	-1
COc1ccc(CN2C3=NC(c4ccccc4)CC(=O)N3/C(=C\c3ccccc3)C2c2ccccc2)c(OC)c1 (centres undefined)	-1
COc1ccc(NC(=O)C(OC(=O)CNC(=O)c2ccccc2)c2ccccc2)cc1F (centres undefined)	0
COC(=O)C1CN(CCO)CCS(=O)(=O)N1Cc1cn(Cc2ccc(C)cc2)nn1 (centres undefined)	0
COc1ccc(-c2cn(-c3ccc(Cl)cc3)c3[n+]2CCCCC3)cc1	12*	TTR inh HuH7=0;TTR act confirm=1
O=C(Cc1nnc(NC(=O)Nc2ccc(F)cc2)s1)Nc1ccccc1	3
Cn1c(CSc2nc3ccccc3s2)n[nH]c1=S	-2
COc1ccc(-c2cc(C(F)(F)F)n3nc(C(=O)O)nc3n2)cc1	-1
CCOC(=O)C(Cc1ccc(O)cc1)NC(=O)CNC(=O)C(CC(C)C)NC(=O)OC(C)(C)C (centres undefined)	30*	TTR inh HuH7=-1;TTR act confirm=-1
O=C(O)c1ccc(CNC(=O)c2ccc3c(c2)C(=O)N(Cc2cccnc2)C3=O)cc1	1
O=C(c1ccc(C(F)(F)F)cc1)N1CCC(=O)N([C@H](COCc2ccc(C(F)(F)F)cc2)Cc2ccccc2)CC1	-1
Cc1ccccc1-c1cc2c(c3c1ccn3C)C1CCC2C1 (centres undefined)	10*	TTR inh HuH7=-6;TTR act confirm=1
SMILES	TTR transcr act	others
CCCC(=O)NNC(=O)c1ccoc1C	17*	TTR inh HuH7=-9;TTR act confirm=-1
COc1ccc(NC(=O)c2cc(C)on2)cc1	13*	TTR inh HuH7=7;TTR act confirm=-1
O=C(Nc1cccc(Cl)c1)Nc1ccc2c(c1)C(=O)OC2	2
NC(=O)CC(NC(=O)Cc1ccc(Br)cc1)c1ccc(NC2CCCC2)c([N+](=O)[O-])c1 (centres undefined)	2
Clc1ccc(-c2cn(-c3ccc(Cl)cc3)c3[n+]2CCCCC3)cc1	-2
O=C1CCC(CNc2ccccc2)N1c1ccccc1 (centres undefined)	1
C[C@@H]1CN([C@H](C)CO)C(=O)CCCn2nncc2CO[C@H]1CN(C)C(=O)c1ccccc1	2
CCN(C(=O)[C@@H](C)[C@@H](O)c1ccc(Cl)cc1)c1ccccc1	-2
O=C(COC(=O)c1ccccn1)NCCc1ccc(Cl)cc1	11*	TTR inh HuH7=-8;TTR act confirm=0
COc1ccc(/C=C2/CN(Cc3ccc(OC)cc3OC)C3=NC(c4ccc5ccccc5c4)CC(=O)N32)cc1 (centres undefined)	-1
O=C(NCc1ccc(Cl)cc1)O[C@H]1CC[C@@]23CCCN2C(=O)CCC[C@H]3C1	1
Nc1c(C(=O)Nc2ccccc2F)sc2nc(-c3ccco3)ccc12	-2
COCCCNC(=O)C[C@@H]1C(=O)N(CCc2ccc(Cl)cc2)C2=CCCCC[C@]21C(=O)OC	1
COC(=O)[C@]12C[C@H](CC(=O)NCC34CC5CC(CC(C5)C3)C4)C(=O)N(Cc3cccc4ccccc34)C1=C[C@H](C(C)C)O[C@@H]2C1CC1	-1
COc1ccc(CN(C)CC(=O)NC(=O)Nc2ccccc2F)cc1	11*	TTR inh HuH7=-14;TTR act confirm=0
CCN1CCN(S(=O)(=O)c2ccc3c(c2)NC(=O)CS3)CC1	2
O=C(NN1C(=O)C2C3C=CC(C3)C2C1=O)c1ccccc1 (centres undefined)	0
O=Nc1ccccn1	1
COc1ccc(C(=O)OCCN(C)C2CN(Cc3cn(Cc4ccccc4Cl)nn3)S(=O)(=O)C2)cc1OC (centres undefined)	9
COc1cc2c(c(OC3OC(CO)C(O)C(O)C3O)c1)C(=O)CC(c1ccc(O)cc1)O2 (centres undefined)	0
CCOC(=O)c1sc(NC(=O)c2ccc(S(=O)(=O)N3CCOCC3)cc2)nc1-c1ccccc1	-1
C=CCN1[C@H](CC(C)C)COc2cccc(F)c2S1(=O)=O	0
CC(C(=O)Nc1ccc(C#N)cc1)N(C)Cc1cccs1 (centres undefined)	0
CCOc1c2ccc(C(=O)NCCc3ccc(C)cc3)cc2nn1CC	-3
C[C@H]1CN([C@@H](C)CO)C(=O)Cc2cc(NS(C)(=O)=O)ccc2O[C@@H]1CN(C)Cc1ccc(Cl)c(Cl)c1	13*
SMILES	TTR transcr act	others
COC(=O)[C@]12C[C@H](CC(=O)NCCC(C)C)C(=O)N(Cc3cccc4ccccc34)C1=C[C@H](C(C)(C)C)O[C@@H]2C	-2
CCOC(=O)CCCNC(=O)OC1CC2CC1[C@H]1CCCCN1[C@H]2Cc1ccccc1 (some centres undefined)	1
O=C(Nc1ccccc1)Nc1nc2ncccn2c1-c1ccc(C(F)(F)F)cc1	-2
NC(=O)CC(NC(=O)Cc1ccc(Br)cc1)c1ccc(NC2CCCCCC2)c([N+](=O)[O-])c1 (centres undefined)	10*	TTR inh HuH7=-8;TTR act confirm=0
Cc1nc(SCC(=O)N(C)c2ccccc2)[nH]c(=O)c1C	0
c1cncc(CNc2nc(N3CCOCC3)nc(N3CCOCC3)n2)c1	1
Clc1ccccc1-c1nc(-c2ccncc2)no1	-1
O=C(CCC1CCN(C(=O)c2ccccc2Cl)CC1)NCc1ccc(F)cc1	2
COC(=O)CN1C(=O)N(c2ccccc2)C(N(O)C(=O)Nc2ccccc2)C1(C)C (centres undefined)	2
O=C(Nc1ccc(N2C(=O)[C@@H]3[C@H](C2=O)[C@@H]2C=C[C@H]3C2)c(Cl)c1)c1ccccn1	-2
Cc1[nH]c2ccccc2c1C(=O)CN1CCCC1	0
CCOC(=O)C1CCN(C(=O)COc2ccc3c(c2)OCO3)CC1	0
